Measurements from PubChem BioAssay.
Unmarked numbers belong to inactive results. The source made the active and inactive calls. Cut-off read from the data, not from the text of the source, unless noted: active = inhibition above about 28%; inactive = the rest.

What was measured:
[1] = biological target: Nuclear receptor coactivator 3 (Homo sapiens) (UniProt Q9Y6Q9); experiment: SRC3 coactivator transcriptional activity inhibitors, confirmation, cell-based, luminescence, quadruplicate (AID 588792;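 active = mean inhibition over 43.08%, the solvent-only control mean plus 3 SD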;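 note: 0% = DMSO treated cells and 100% = gossypol at 36 µM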); conditions: HEK293 GAL4-SRC3 luciferase reporter, at 3.6 µM, stronger effect = higher value
Sequence of Nuclear receptor coactivator 3 (Homo sapiens) (Q9Y6Q9 whole entry, looked up, the tested form may be a part): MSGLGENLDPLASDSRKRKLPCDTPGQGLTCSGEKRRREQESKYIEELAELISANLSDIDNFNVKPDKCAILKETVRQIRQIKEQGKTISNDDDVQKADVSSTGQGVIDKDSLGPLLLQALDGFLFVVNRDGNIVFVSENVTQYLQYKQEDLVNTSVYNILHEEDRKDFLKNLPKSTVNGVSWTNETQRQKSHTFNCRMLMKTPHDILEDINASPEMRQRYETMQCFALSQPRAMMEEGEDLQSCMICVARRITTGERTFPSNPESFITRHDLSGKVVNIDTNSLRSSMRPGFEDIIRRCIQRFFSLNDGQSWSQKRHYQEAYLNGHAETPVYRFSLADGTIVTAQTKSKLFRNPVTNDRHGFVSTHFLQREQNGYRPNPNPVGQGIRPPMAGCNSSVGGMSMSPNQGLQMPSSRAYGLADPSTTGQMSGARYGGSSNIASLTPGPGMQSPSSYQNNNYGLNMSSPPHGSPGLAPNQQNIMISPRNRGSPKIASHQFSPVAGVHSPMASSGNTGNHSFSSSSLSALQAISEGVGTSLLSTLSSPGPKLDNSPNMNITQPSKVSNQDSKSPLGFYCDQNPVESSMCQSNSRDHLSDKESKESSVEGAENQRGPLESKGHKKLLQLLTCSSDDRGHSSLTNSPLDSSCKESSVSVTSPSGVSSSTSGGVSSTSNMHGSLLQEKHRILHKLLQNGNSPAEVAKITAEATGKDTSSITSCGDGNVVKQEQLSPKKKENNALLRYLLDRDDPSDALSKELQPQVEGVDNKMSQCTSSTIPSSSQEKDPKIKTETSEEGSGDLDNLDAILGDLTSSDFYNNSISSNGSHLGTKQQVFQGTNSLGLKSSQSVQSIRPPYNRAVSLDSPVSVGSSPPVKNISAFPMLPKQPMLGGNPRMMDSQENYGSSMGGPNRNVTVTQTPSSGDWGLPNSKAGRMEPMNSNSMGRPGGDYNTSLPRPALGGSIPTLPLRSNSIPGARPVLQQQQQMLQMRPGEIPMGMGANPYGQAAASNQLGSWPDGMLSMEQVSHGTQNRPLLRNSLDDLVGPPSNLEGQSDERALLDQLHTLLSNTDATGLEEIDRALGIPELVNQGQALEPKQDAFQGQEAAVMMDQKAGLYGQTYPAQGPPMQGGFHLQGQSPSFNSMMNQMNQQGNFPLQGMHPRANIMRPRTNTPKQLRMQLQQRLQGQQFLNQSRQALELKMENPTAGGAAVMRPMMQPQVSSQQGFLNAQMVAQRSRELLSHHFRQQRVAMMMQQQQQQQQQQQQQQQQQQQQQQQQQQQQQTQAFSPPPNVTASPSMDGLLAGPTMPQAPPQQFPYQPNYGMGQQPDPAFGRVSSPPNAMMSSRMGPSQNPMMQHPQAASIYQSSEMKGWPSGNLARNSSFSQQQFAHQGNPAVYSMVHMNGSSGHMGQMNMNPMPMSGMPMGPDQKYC

[2] = tested on: transactivating tegument protein VP16 (Human herpesvirus 1), Gal4-VP16 luciferase reporter; experiment: VP16 transactivation inhibitors, counter-screen for SRC3 inhibitor project, cell-based, luminescence, high throughput (AID 588794; in the data active = inhibition above about 30%); conditions: mammalian cells, VP16-driven luciferase reporter luminescence; at 3.6 µM; stronger effect = higher value
[3] = biological target: Nuclear receptor coactivator 1 (Homo sapiens) (UniProt Q15788); experiment: SRC1 coactivator transcriptional activity inhibitors, confirmation, cell-based, luminescence, quadruplicate (AID 588820;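 active = mean inhibition above 46.68%, the untreated control wells mean plus 3 SD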;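 note: 0% = DMSO wells and 100% = gossypol 36 µM treated wells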); conditions: HEK293 GAL4-SRC1 luciferase reporter, at 3.6 µM, stronger effect = higher value
Sequence of Nuclear receptor coactivator 1 (Homo sapiens) (Q15788 whole entry, looked up, the tested form may be a part): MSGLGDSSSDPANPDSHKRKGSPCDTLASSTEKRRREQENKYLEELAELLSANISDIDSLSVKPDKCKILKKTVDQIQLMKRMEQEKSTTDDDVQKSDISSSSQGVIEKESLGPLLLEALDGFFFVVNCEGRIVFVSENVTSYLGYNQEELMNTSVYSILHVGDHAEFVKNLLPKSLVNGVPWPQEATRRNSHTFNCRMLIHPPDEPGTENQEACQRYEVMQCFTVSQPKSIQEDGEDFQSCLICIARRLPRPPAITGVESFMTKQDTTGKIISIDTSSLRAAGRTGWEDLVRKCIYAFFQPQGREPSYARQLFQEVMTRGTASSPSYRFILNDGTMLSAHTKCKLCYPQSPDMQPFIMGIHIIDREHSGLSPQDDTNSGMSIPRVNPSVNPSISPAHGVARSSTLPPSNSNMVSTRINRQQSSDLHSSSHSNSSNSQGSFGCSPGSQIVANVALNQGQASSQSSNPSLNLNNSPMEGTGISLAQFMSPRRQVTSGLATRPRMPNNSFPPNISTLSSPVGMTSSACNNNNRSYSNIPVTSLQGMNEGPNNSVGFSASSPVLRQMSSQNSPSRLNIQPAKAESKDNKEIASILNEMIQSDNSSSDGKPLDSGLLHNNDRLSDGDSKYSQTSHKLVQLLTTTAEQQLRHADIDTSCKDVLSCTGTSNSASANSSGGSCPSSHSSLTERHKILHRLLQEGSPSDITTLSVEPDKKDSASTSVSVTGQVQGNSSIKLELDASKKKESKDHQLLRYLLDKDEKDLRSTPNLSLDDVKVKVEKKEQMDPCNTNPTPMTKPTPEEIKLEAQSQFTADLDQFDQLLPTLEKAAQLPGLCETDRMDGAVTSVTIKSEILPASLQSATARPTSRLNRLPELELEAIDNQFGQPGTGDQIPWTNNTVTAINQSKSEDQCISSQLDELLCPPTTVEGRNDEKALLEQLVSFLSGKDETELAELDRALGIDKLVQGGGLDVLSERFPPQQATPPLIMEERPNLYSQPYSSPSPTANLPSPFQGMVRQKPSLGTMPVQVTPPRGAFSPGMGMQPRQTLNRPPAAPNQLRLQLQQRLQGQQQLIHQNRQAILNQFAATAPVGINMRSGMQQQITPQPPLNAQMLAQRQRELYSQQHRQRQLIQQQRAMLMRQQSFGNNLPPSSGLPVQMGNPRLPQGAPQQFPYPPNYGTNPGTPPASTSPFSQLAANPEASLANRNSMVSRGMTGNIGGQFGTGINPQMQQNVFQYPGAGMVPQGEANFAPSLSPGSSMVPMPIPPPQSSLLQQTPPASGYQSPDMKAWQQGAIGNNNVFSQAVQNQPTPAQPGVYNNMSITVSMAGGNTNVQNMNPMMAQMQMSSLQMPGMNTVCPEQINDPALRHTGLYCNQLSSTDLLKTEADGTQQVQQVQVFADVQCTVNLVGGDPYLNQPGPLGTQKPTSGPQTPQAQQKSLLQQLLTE

[4] = VP16 transactivation inhibitors, counter-screen for SRC1 inhibitor project, cell-based, luminescence, high throughput (AID 588824; in the data active = inhibition above about 25%); conditions: cell-based VP16 transactivation luciferase luminescence; at 3.6 µM; stronger effect = higher value
[5] = StAR promoter reporter inhibitors, counter-screen for LRH-1 inverse agonist project, cell-based, luminescence, high throughput (AID 651611); conditions: StAR promoter luciferase reporter counterscreen, at 3.6 µM, stronger effect = higher value
[6] = biological target: Nuclear receptor subfamily 5 group A member 2 (Homo sapiens) (UniProt O00482); experiment: LRH-1 (NR5A2) inverse agonists, retest, confirmation, cell-based, luminescence (AID 651613; in the data active = inhibition above about 42%;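 note: HEK293T cells co-transfected with LRH-1 and StAR promoter luciferase reporter; 0% = vehicle wells and 100% = parental cells lacking receptor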); conditions: cell-based LRH-1 luciferase reporter, inverse agonism; at 3.6 µM; stronger effect = higher value
Sequence of Nuclear receptor subfamily 5 group A member 2 (Homo sapiens) (O00482 whole entry, looked up): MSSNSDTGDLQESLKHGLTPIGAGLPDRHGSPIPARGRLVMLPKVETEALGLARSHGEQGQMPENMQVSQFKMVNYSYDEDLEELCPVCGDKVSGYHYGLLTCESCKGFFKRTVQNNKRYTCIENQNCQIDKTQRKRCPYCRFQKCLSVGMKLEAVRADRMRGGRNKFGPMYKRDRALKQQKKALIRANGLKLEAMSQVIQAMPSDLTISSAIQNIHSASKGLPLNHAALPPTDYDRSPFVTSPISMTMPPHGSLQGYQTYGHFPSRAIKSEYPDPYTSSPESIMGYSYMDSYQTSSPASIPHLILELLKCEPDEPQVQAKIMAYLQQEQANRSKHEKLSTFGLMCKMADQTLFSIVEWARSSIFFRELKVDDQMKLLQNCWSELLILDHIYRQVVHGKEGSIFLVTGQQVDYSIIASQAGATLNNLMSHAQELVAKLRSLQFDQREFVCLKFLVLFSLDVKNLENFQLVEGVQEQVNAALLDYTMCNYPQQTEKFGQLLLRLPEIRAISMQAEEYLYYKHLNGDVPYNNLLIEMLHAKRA

[7] = biological target: Steroidogenic factor 1 (Homo sapiens) (UniProt Q13285); experiment: SF1 (NR5A1) inverse agonists, counter-screen for LRH-1 inverse agonist project, cell-based, luminescence, high throughput (AID 651614; in the data active = inhibition above about 44%;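 note: cells cotransfected with StAR promoter reporter and SF1 expression vector; 0% = vehicle on cells with receptor and 100% = vehicle on cells lacking receptor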); conditions: cell-based SF1 luciferase reporter, at 3.6 µM, stronger effect = higher value
Sequence of Steroidogenic factor 1 (Homo sapiens) (Q13285 whole entry, looked up, the tested form may be a part): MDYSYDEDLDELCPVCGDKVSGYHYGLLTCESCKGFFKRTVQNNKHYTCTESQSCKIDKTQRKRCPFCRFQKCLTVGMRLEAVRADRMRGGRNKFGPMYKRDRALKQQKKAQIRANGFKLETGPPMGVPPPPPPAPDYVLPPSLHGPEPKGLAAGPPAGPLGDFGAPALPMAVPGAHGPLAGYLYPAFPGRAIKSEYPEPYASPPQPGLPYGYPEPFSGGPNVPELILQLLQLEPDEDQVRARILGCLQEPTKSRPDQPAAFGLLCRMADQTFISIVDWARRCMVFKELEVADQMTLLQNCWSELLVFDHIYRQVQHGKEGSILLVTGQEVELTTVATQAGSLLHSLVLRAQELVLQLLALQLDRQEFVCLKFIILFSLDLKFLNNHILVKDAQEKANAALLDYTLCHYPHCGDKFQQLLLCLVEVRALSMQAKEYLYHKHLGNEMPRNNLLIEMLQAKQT

[8] = VP16 transactivation reporter inhibitors, counter-screen for LRH-1 inverse agonist project, cell-based, luminescence, high throughput (AID 651615; in the data active = inhibition above about 33%); conditions: Gal4-VP16 luciferase reporter cells, at 3.6 µM, stronger effect = higher value

SMILES	inhibition [1]	inhibition [2]	inhibition [3]	inhibition [4]	inhibition [5]	inhibition [6]	inhibition [7]	inhibition [8]
CCc1nc(N)nc(N)c1-c1ccc(N(C)Cc2ccccc2)c([N+](=O)[O-])c1	63.5% (active)	54.7% (active)	69.4% (active)	60.4% (active)	71.8% (active)	69.6% (active)	65.9% (active)	64.1% (active)
CCCCCCCCCCn1ccc(=N)cc1	70.1% (active)	81.1% (active)	51.3% (active)	80.4% (active)	69.4% (active)	102% (active)	90.2% (active)	83.7% (active)
NC(=S)NN=Cc1nccc2c(C(F)(F)F)cccc12	86.8% (active)	69.7% (active)	63.9% (active)	56.4% (active)	89.7% (active)	100% (active)	93.2% (active)	66.5% (active)
COc1ccc(C2=Nn3c([n+](C)c4ccccc43)SC2)cc1	45.3% (active)	68.3% (active)	21.8%	66.5% (active)	59.1% (active)	95.7% (active)	86.5% (active)	78.7% (active)
Cc1ccc(N(CCC#N)C(=O)CCl)cc1C	54.3% (active)	14.7%	7.31%	28.4% (active)	14.8%	58.5% (active)	49.2% (active)	15.7%
O=C1C(=O)c2cccnc2-c2ncccc21	99.2% (active)	97.1% (active)	97.1% (active)	96.7% (active)	99.4% (active)	110% (active)	99.5% (active)	99.6% (active)
COc1cc(C=NO)nc(-c2ccccn2)c1	78.2% (active)	43.5% (active)	54% (active)	36.5% (active)	85.6% (active)	96% (active)	76.9% (active)	45.7% (active)
Cc1ccc(/C=C/C(=O)c2c(C)cc(C)[nH]c2=O)cc1	46.8% (active)	40% (active)	47% (active)	46.4% (active)	35.3% (active)	42.8% (active)	50.4% (active)	60.4% (active)
O=C(Nc1ccc2c(c1)OCCO2)C(c1cc2ccccc2o1)N1CCN(c2ccc(C(F)(F)F)cn2)CC1 (stereo not drawn)	19.5%	6.65%	-13.5%	-14.1%	-29.7%	-44.4%	-28%	-10.8%
COc1ccc(CCNc2ncnc3c2oc2ccccc23)cc1OC	15.8%	34.9% (active)	2.85%	32.5% (active)	34.5% (active)	51.8% (active)	58.1% (active)	55.6% (active)
CCOc1ccc(C(=O)Nc2cnn(Cc3ccc(Cl)c(Cl)c3)c2)cc1	16%	44.1% (active)	26.8%	36.8% (active)	39% (active)	62.7% (active)	60.1% (active)	70.5% (active)
CN(C)c1ccc(C=c2c3ccccc3n3c2cc(-c2ccccc2)[n+]3C)cc1	65.7% (active)	84.2% (active)	56.7% (active)	88.2% (active)	74% (active)	109% (active)	94.8% (active)	93.5% (active)
Nc1nc(N)nc(-c2cc(O)ccc2O)n1	78.4% (active)	53.5% (active)	74.7% (active)	43.7% (active)	41.7% (active)	45.4% (active)	65.9% (active)	57.1% (active)
S=C(NN=C(c1ccccc1)c1ccccn1)N(Cc1ccccn1)Cc1ccccn1	84% (active)	87.2% (active)	85% (active)	89.7% (active)	91% (active)	105% (active)	96.4% (active)	77.2% (active)
CC1Cc2cc(-c3csc(NC(=O)Cc4cccs4)n3)ccc2N1S(C)(=O)=O (stereo not drawn)	14.4%	42.5% (active)	-1.43%	57.8% (active)	47.4% (active)	63.7% (active)	62% (active)	69.9% (active)
CCCOC(c1ccccc1)(c1ccc(C(F)(F)F)cc1)C(Oc1nc(C)cc(C)n1)C(=O)O (stereo not drawn)	51.2% (active)	67% (active)	51.6% (active)	68.1% (active)	75.5% (active)	96.3% (active)	90.2% (active)	75.5% (active)
COc1ccccc1-n1cc([C@@H]2C[C@H]3CN(c4ccccc4)C(=O)[C@]34CCCN24)cn1	53.1% (active)	38% (active)	26.6%	47.4% (active)	36.2% (active)	57.8% (active)	19.5%	69.6% (active)
CCC(=O)NC(c1ccc(Cl)cc1Cl)c1ccc2cccnc2c1O (stereo not drawn)	16.2%	34.1% (active)	59.7% (active)	51.3% (active)	83.4% (active)	92.7% (active)	87.2% (active)	72.7% (active)

SMILES	inhibition [1]	inhibition [2]	inhibition [3]	inhibition [4]	inhibition [5]	inhibition [6]	inhibition [7]	inhibition [8]
C=CS(=O)(=O)N(Cc1ccc(Cl)c(Cl)c1)C[C@@H](O)CO	42.6%	19.1%	8.46%	13.3%	55.4% (active)	50.4% (active)	58% (active)	28.3%
CC(=O)NC(c1ccc(Cl)cc1)c1ccc2cccnc2c1O (stereo not drawn)	83% (active)	79.9% (active)	80% (active)	78.4% (active)	89.2% (active)	104% (active)	91.2% (active)	87% (active)
CC(C)(C)c1ccc(-c2cn(-c3ccc(Br)cc3)c3[n+]2CCCS3)cc1	51.1% (active)	59.4% (active)	52.1% (active)	61% (active)	47.8% (active)	107% (active)	80.7% (active)	89.2% (active)
COc1ccc(NC(=O)c2cc(-c3cc(C)cc(F)c3)n[nH]2)cc1OC	23.5%	44.4% (active)	15.5%	33.5% (active)	39.5% (active)	55.6% (active)	59.6% (active)	61.5% (active)
Cc1nc(N)nc(N)c1/C=C/C(C)(C)c1ccc(Cl)cc1	70% (active)	29.5% (active)	62.2% (active)	28.5% (active)	78.5% (active)	62.7% (active)	56.5% (active)	28.6%
CN(C)CCNc1ccc(CO)c2oc3ccc(O)cc3c(=O)c12	4.57%	31% (active)	33%	33.1% (active)	47.7% (active)	53.7% (active)	53.1% (active)	48.4% (active)
CC(NC(=O)Nc1nnc(C(F)(F)F)s1)(C(F)(F)F)C(F)(F)F	52.9% (active)	72% (active)	37.6%	79.1% (active)	74.9% (active)	99.7% (active)	89.4% (active)	93% (active)
CC[n+]1ccccc1/C=C1\Sc2ccc(C)cc2N1C	25.7%	64.6% (active)	23.8%	67.7% (active)	40% (active)	75.7% (active)	70.3% (active)	74.5% (active)
CC(=NNC(=S)N1CC2CCC(CC2)C1)c1ccccn1	35.5%	54.8% (active)	1.55%	49.8% (active)	59.4% (active)	98.3% (active)	77.3% (active)	64.6% (active)
Cc1ccc(NCCN(C)C)c2c(=O)c3cc(O)ccc3sc12	40.4%	41.6% (active)	46.6%	29.6% (active)	41.3% (active)	67.3% (active)	54.6% (active)	55.7% (active)
CCCc1nc2c(=O)n(C)c(=O)nc-2n(C)n1	70.5% (active)	66.6% (active)	18.4%	64% (active)	56.5% (active)	68.8% (active)	72.8% (active)	73.5% (active)
CC(C)CCCCCCCCCCCCC(=O)NCC(=O)NC1C(O)C(O)C(Nc2ncnc3nc[nH]c23)OC1C(O)CO (stereo not drawn)	96.9% (active)	95.9% (active)	94.2% (active)	95.4% (active)	96.7% (active)	110% (active)	98.1% (active)	98.2% (active)
OC[C@H]1O[C@@H](n2cnc3c(NCc4ccco4)ncnc32)[C@H](O)[C@@H]1O	58% (active)	44.6% (active)	42.5%	51.8% (active)	55.1% (active)	52.9% (active)	51.4% (active)	61.4% (active)
COc1ccc(NC(=O)c2sc(=O)n(Cc3cccc(C(F)(F)F)c3)c2C)cc1OC	24.9%	57.4% (active)	19%	52.7% (active)	46% (active)	67.8% (active)	69% (active)	73.9% (active)
COc1ccc(-c2cn(-c3ccc(OC)cc3)c3[n+]2-c2ccccc2CC3)cc1	46.3% (active)	55.9% (active)	34.7%	59.9% (active)	40.8% (active)	88.8% (active)	82.3% (active)	77.8% (active)
Cc1c(P(=S)(c2ccccc2)c2ccccc2)[n+]2ccccc2n1C/C=C/c1ccccc1	20.6%	36.9% (active)	26%	54.4% (active)	44.7% (active)	90.6% (active)	51.4% (active)	60.5% (active)
Brc1ccc2c(c1)CN1CCCC1=N2	15.1%	31.6% (active)	9.34%	28% (active)	30.9% (active)	42.2% (active)	30.6%	42.4% (active)
Cc1cc(/C=c2/sc3nc4ccccc4n3c2=O)c(C)n1-c1ccccn1	89.7% (active)	87.8% (active)	82.9% (active)	81.6% (active)	86.4% (active)	84.2% (active)	87.4% (active)	78.8% (active)
